Compounds without any hit were thinned out: in the full panel of roughly 83,000, 20% have a hit.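 Single-concentration screen, 48 h exposure, 96-well plates. Endpoint: percent growth. Below 10 = active.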 Values without a mark were called inactive. The source made the active and inactive calls.
What follows are compounds tested on A549/ATCC NSCLC (assay: NCI-60 one-dose screen, 48 h (100 = growth as untreated, 0 = no growth, -100 = all killed)). Conditions: 10 µM unless noted.

First: O=C1CCCCN1c1ccc(C2=NCCCN2)cc1
Second: CC1=Nc2cnc(Nc3ccc(N4CCCCC4)cc3)nc2Nc2ccccc21
The growth of the first is higher: 97% for the first, 79.8% for the second.

Compared with `O=C(Oc1ccc2c(c1)sc1nc(-c3ccccc3)[nH]c(=O)c12)C(F)(F)F`, `Cc1ccc2c(c1)=C/C(=C\c1cc(-c3ccccc3)[nH]c1O)C(=O)N=2` is higher in growth: 28.3% for the first, 46.2% for the second.

Compared with `CCNC(=O)N1CCc2c(Br)c3c(c(OC)c2C1Cc1ccc(OC)cc1)OCO3` (configuration not stated), `COc1ccc(CNc2ccc3nc(NC(=O)CN4CCCCCC4)sc3c2)cc1` is higher in growth: 34.2% for the first, 80.5% for the second.

First: Cc1ccccc1N1CCN(C(=S)c2ccccc2)CC1
Second: C(=C(\C1=NCCN1)n1ccc2ccccc21)/c1ccccc1
The growth of the first is lower: 87.4% for the first, 99.9% for the second.

Compared with `CS(=O)(=O)Nc1cc(-c2ccc3ncnc(Nc4ccc(F)c(Cl)c4)c3c2)ccc1Cl`, `COc1ccc(NC(=O)c2ccc(Nc3ncnc4c3cnn4-c3cccc(F)c3)cc2)cc1` is higher in growth: 31.6% for the first, 101% for the second.

Compared with `COc1c2c(cc3c1C(=O)N[C@@H]1[C@@H](O)[C@@H](O)[C@H](O)C[C@@H]31)OCCO2`, `COc1ccc2c(c1)CC[C@@H]1[C@@H]2CC[C@]2(C)c3c(cc(C#N)c4c3sc3ccccc34)C[C@@H]12` is higher in growth: 96.5% for the first, 106% for the second.

First: CCN1C(=O)N(c2ccccc2)C2NC(=S)N(/N=C/C=C/c3ccccc3OC)C21 (configuration not stated)
Second: COc1ccccc1/C=C/C(=O)Nc1ccc(F)cc1
The growth of the first is lower: 24.1% for the first, 92.9% for the second.

First: CSc1nc2ccc(C)cc2cc1/C=C1/C=C(c2ccccc2)NC1=O
Second: Cc1ccc2c(c1)sc1nc(-c3c[nH]c4ccccc34)c(Nc3ccccc3)n12
The growth of the first is lower: 47.2% for the first, 101% for the second.

First: Nc1c(C(=O)Nc2cccc3ncccc23)sc2nc3c(cc12)CN(Cc1ccccc1)CC3
Second: C=CCn1cc(-c2nc3ccccc3s2)c2cc(-c3ccc4c5c(cccc35)C(=O)N(CCO)C4=O)ccc21
The growth of the first is lower: 90.3% for the first, 95% for the second.

Going from `COC(=O)[C@]1(C)CCC[C@]2(C)[C@H]3C[C@@H]4[C@H]5[C@@H]6CC/C(=N\OCC/C(N)=N/O)[C@H]5[C@@]3(CC[C@H]21)CC4(C(C)C)O6` to `C=C(c1ccc(C(=O)O)c(F)c1)c1cc2c(cc1C)C(C)(C)CCC2(C)C`, the growth falls from 71.8% to 52%.

First: Cc1cc(Cl)nc(N2CCN(CCNc3ccnc4cc(Cl)ccc34)CC2)n1
Second: c1cc(OCCN2CCCCC2)ccc1CNc1ccc2nc(CCC3CCCCC3)[nH]c2c1
The growth of the first is higher: 58.2% for the first, 42.3% for the second.

First: CCN(CC)CCOc1ccc(/C(=C(\C)Cc2ccc(OC)cc2)c2ccc(OC(=O)NCc3ccccc3)cc2)cc1
Second: COc1cc(/C=C2\C(=O)N(CCCOc3cc(O)c4c(=O)cc(-c5ccccc5)oc4c3)c3ccccc32)cc(OC)c1O
The growth of the first is lower: 48.1% for the first, 74.5% for the second.

Going from `O=S(=O)(Nc1cc(F)cc(F)c1)c1ccc(-c2cnc(C3CC3)o2)cc1` to `C[C@@H]1CN(c2cnc(C(=O)Nc3cc(F)cc4cccnc34)cn2)C[C@H](C)N1`, the growth rises from 46.7% to 94.6%.

Going from `Clc1cccc(C2Cc3cnccc3-c3[nH]c4ccncc4c32)c1` (configuration not stated) to `c1ccc(-c2ccc3c(c2)C2(CCNCC2)CN3)cc1`, the growth rises from 42.9% to 112%.

Going from `CN(C)c1ccc(C(=S)c2ccc(N(C)C)cc2)cc1` to `CCN(CC)CCCNc1cc(OC)c(OC)c2cccnc12`, the growth falls from 67% to 56.4%.

For `Fc1cc2[nH]ncc2c2c3c(c(-c4cn[nH]c4C(F)(F)F)nc12)CCCC3`, the growth was 2.17% (active).
For `c1ccc(-c2nc3ccccc3[nH]2)c(OCCCCCOc2ccccc2-c2nc3ccccc3[nH]2)c1`, the growth was 8.77% (active).
`Cc1c2ncccc2nc2[nH]c3ccc(OCCN(C)C)cc3c12` was tested, and the growth was 5.31% (active).
With `Cc1ccc2cnc(N)c(C#Cc3cc(C(=O)Nc4ccc(CN5CCN(C)CC5)c(C(F)(F)F)c4)cnc3C)c2c1` the growth was -85.5% (active).
In the case of `O=C(NNc1nc2cc(F)ccc2n2c(CN3CCOCC3)ccc12)c1ccccc1`, the growth was 2.97% (active).
With `COC(=O)c1c2c(c[n+]([O-])c1C)C(=O)C=C(NCc1ccccc1)C2=O` the growth was -64.2% (active).
For `COC12C=C/C(=C(/C(=O)OCc3cncnc3)C(=O)CCCCCCCCC3(OC)C=C/C(=C(/C(=O)OCc4cncnc4)C(=O)CCCCCCCC1)O3)O2`, the growth was -7.89% (active).

From PubChem BioAssay (NCI)
